{
  "source": "PubChem BioAssay (EPA / NIEHS)",
  "note": "Several values for one entry are separate records, joined by “and”; a condition that tells them apart may be missing. Identical values can stand only once. Activity calls are given as the source filed them. The calls were made as follows: active = hit-call score of the fitted dose curve at least 0.9, where 1 is the maximum; inactive = score below 0.9.",
  "data": [
    {"assay": "BSK_BE3C_SRB: Viability Assessment in the BioMAP Diversity Plus: BE3C Assay (AID 2283028);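 as to AC50: fitted both ways so AC50 may mark signal gain or loss versus DMSO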", "details": "primary human bronchial epithelial cells", "procedure": "BSK_BE3C is a cell-based, multiplexed-readout assay that uses bronchial epithelial cell, a human lung primary cell, with measurements taken at 24 hours after chemical dosing in a 96-well plate.BSK_BE3C_SRB is an assay component measured in the BSK_BE3C assay. It measures 0.1% sulforhodamine related to cell death using Sulforhodamine staining technology.Data from the assay component BSK_BE3C_SRB was analyzed into 1 assay endpoint. This assay endpoint, BSK_BE3C_SRB, was analyzed with bidirectional fitting relative to DMSO as the negative control and baseline of activity. Using a type of viability reporter, gain or loss-of-signal activity can be used to understand changes in the signaling. Furthermore, this assay endpoint can be referred to as a primary readout, because this assay has produced multiple assay endpoints where this one serves a signaling function. To generalize the intended target to other relatable targets, this assay endpoint is annotated to the cell morphology intended target family, where the subfamily is cell conformation.\nThe levels of cell surface (or secreted, indicated by the prefix \"s\") biomarker endpoints were measured by ELISA. Overt cytotoxicity to cells in confluent adherent cultures (all systems other than the BT system) was assessed by measuring total protein levels using sulforhodamine B (SRB) staining in parallel cultures at the time of biomarker measurements, indicated as SRB endpoints. For proliferation assays for adherent cell types, individual cell types are cultured at sub-confluence and relative cell numbers quantified by SRB staining at time points optimized for each system (48 h: 3C and CASM3C systems; 72 h: BT and HDF3CGF systems; 96 h: SAg system). SRB was performed by staining cells with 0.1% SRB after fixation with 10% TCA and reading wells at 560 nm.Viability and proliferation of PBMC (T cells) was quantified by Alamar Blue reduction for the SAg and BT systems. For PBMC viability (referred to as PBMC Cytotoxicity within the assay endpoint names), cells were plated (75,000/well in a 96-well plate) and then chemical samples added for 1 h before addition of activators, SEB and TSST-1 (20 ng/mL final concentration each). Cells were incubated for 90 h. Then, Alamar Blue (20 uL/well) (Invitrogen, Cat DAL1100) was added for 6 h, and the plates were read with a fluorescence microplate reader at 546/580 nm (excitation/emission). For PBMC proliferation, cells were plated and activated as above but incubated for only 16 h prior to addition of Alamar Blue. Plates were read after 6 h.", "values": [
      {"smiles": "O=[N+]([O-])c1cc(S(=O)(=O)Nc2ccccc2)ccc1Nc1ccccc1", "AC50": "27.5 µM (active) and 31.7 µM (active)"},
      {"smiles": "COc1ccccc1Oc1c(NS(=O)(=O)c2ccc(C(C)(C)C)cc2)nc(-c2ncccn2)nc1OCCO", "outcome": "inactive"},
      {"smiles": "CC(C)CC(=O)CC(C)CC(C)C", "note": "(configuration not stated)", "outcome": "inactive"},
      {"smiles": "CC(C)C1OCCN1CCOC(=O)NCCCCCCNC(=O)OCCN1CCOC1C(C)C", "note": "(configuration not stated)", "outcome": "inactive"},
      {"smiles": "CC[N+](CC)(CC(=O)Nc1c(C)cccc1C)Cc1ccccc1", "outcome": "inactive"},
      {"smiles": "Cc1cc(-n2nc3ccc(Cl)cc3n2)c(O)c(C(C)(C)C)c1", "outcome": "inactive"},
      {"smiles": "CC[N+](CC)(CC(=O)Nc1c(C)cccc1C)Cc1ccccc1", "note": "(tested in a mixture with another compound)", "outcome": "inactive"},
      {"smiles": "COc1ccc(C(=O)c2ccccc2O)c(O)c1", "outcome": "inactive"},
      {"smiles": "CCCCC(CC)COC(=O)C=Cc1ccc(OC)cc1", "note": "(configuration not stated)", "outcome": "inactive"},
      {"smiles": "CCCCCCC(O)CCCCCCCCCCC(=O)OC", "note": "(configuration not stated)", "outcome": "inactive"},
      {"smiles": "Sc1nc2ccccc2s1", "outcome": "inactive"},
      {"smiles": "Cc1cccnc1", "outcome": "inactive"},
      {"smiles": "CCCCCCCCCCCCCCCCCC[N+](C)(C)C", "AC50": "3.49 µM (active)"},
      {"smiles": "CN(C)c1ccc(C(c2ccccc2)c2ccc(N(C)C)cc2)cc1", "outcome": "inactive"},
      {"smiles": "OC(C(F)(F)F)(C(F)(F)F)C(O)(C(F)(F)F)C(F)(F)F", "AC50": "48 µM (active) and 48.9 µM (active)"},
      {"smiles": "C1CN(CCOCCN2CCOCC2)CCO1", "outcome": "inactive"},
      {"smiles": "Cc1c(C(N)=O)cc([N+](=O)[O-])cc1[N+](=O)[O-]", "outcome": "inactive"},
      {"smiles": "COC(=O)/C=C\\C(=O)OC", "outcome": "inactive"},
      {"smiles": "CCC[Si](OC(C)=O)(OC(C)=O)OC(C)=O", "outcome": "inactive"},
      {"smiles": "CCCCCCCCCC/C=C/C1CC(=O)OC1=O", "note": "(configuration not stated)", "outcome": "inactive"},
      {"smiles": "Oc1cccc2ccccc12", "outcome": "inactive"},
      {"smiles": "COc1cc(CNC(=O)CCCC/C=C/C(C)C)ccc1O", "outcome": "inactive"},
      {"smiles": "CN(C)CCC(c1ccc(Cl)cc1)c1ccccn1", "note": "(configuration not stated)", "outcome": "inactive"},
      {"smiles": "CCCCCCCCCCC1CO1", "note": "(configuration not stated)", "outcome": "inactive"},
      {"smiles": "CN(C)Cc1cc(C(C)(C)C)c(O)c(C(C)(C)C)c1", "outcome": "inactive"},
      {"smiles": "CCC(C)=NO", "outcome": "inactive"},
      {"smiles": "O=C(C(=O)c1ccccc1)c1ccccc1", "outcome": "inactive"}
    ]}
  ]
}
